The results in this text go back to ChEMBL document CHEMBL3988442, “University of Dundee, Small-Polar-MMV Screening Library” (2021).

For some of these results: Measured potencies and affinities stand elsewhere.

What all share (set-up): scale not given: direction of the effect not stated beside the values
The target of assay [1] is Protein translocase subunit SecA (Escherichia coli (strain K12)) (UniProt P10408). The experiment in a line: Assay to Identify E. coli SecA ATPase Inhibitors. The assay is classed as functional. To be noted: 30 µM.
Sequence of Protein translocase subunit SecA (Escherichia coli (strain K12)) (P10408 whole entry): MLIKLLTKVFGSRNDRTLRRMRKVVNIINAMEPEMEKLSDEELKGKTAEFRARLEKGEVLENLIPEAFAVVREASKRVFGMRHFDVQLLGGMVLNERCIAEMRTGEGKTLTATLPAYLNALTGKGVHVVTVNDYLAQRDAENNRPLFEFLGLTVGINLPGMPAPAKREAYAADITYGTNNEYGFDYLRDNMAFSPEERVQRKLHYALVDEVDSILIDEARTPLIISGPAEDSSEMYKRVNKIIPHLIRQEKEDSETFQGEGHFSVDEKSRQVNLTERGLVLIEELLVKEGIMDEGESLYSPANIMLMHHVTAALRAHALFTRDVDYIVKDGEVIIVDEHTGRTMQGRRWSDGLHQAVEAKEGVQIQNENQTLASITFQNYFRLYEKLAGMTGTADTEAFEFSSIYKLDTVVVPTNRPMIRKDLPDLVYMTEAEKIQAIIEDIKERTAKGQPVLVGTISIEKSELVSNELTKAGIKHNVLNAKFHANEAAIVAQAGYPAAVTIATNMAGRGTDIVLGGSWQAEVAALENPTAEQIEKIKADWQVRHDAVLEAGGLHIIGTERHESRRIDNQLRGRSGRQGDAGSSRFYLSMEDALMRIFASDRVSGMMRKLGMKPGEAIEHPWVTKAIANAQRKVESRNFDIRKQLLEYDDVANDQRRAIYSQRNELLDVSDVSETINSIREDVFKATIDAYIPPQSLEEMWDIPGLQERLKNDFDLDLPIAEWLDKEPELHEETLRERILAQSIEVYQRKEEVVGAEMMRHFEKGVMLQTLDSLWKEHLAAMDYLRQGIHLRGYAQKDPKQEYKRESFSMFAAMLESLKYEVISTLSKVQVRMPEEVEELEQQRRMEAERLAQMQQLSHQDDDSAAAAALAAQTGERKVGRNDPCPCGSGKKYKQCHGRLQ
In assay [2] the target is T1, Ubiquitin-activating enzyme e1, putative (Leishmania donovani (strain BPK282A1)) (UniProt E9BSI1).
T1 sequence (whole entry): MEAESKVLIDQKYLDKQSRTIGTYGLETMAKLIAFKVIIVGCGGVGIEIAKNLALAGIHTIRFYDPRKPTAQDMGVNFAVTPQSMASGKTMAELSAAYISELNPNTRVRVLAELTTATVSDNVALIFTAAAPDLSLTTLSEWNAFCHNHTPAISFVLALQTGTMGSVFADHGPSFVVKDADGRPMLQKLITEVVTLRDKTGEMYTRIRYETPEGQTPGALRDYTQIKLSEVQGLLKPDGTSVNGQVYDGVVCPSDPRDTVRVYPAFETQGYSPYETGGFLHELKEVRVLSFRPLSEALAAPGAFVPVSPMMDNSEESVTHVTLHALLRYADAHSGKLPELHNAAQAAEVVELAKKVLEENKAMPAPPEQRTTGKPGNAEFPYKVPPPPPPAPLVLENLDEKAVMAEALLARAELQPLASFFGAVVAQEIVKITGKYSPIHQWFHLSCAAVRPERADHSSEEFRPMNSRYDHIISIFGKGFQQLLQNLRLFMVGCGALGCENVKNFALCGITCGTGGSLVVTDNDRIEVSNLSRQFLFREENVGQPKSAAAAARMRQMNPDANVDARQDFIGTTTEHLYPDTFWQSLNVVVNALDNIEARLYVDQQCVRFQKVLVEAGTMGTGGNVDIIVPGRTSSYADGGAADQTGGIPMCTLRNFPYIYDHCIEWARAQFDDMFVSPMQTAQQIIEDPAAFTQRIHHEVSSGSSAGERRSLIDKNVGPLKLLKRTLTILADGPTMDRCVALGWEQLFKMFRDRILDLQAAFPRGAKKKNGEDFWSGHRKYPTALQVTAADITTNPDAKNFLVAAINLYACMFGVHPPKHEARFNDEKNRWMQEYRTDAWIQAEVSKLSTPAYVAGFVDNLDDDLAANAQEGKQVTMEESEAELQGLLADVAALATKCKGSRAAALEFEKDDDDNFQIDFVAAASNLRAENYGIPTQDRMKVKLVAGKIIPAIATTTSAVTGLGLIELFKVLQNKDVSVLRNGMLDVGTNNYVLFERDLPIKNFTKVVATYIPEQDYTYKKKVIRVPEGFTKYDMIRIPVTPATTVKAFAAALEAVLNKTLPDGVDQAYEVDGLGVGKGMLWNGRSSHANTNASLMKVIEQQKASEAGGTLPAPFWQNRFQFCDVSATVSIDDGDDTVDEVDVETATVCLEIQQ
The assay is described as follows: Leishmania donovani Ubiquitin Activating Enzyme (LdE1). The assay is classed as functional. To be noted: 30 µM.

Assay [3] deals with AMP-activated protein kinase, AMPK (Homo sapiens) (UniProt P54646+O43741+P54619+Q9UGJ0+Q9Y478+Q13131+Q9UGI9). The experiment in a line: AMP-dependent Kinase enzyme assay. An in vitro enzyme assay that detects ADP turnover that is directly proportional to AMPK activity. This uses naive AMPK that is activated during the assay with MK-8722. The assay is classed as functional. To be noted: 30 µM.

Assay [4] concerns the target Sialic acid-binding Ig-like lectin 9 (Homo sapiens) (UniProt Q9Y336). The experiment in a line: Hs-Siglec9 ALPHAscreen SOP 20170721. The settings on record: 10 µM.
Assay [5] relates to Trypanosoma cruzi. The experiment in a line: Trypanosoma cruzi phosphomannomutase and mannose-1-phosphate guanylyltransferase assay. Type of assay: functional. The settings on record: 10 µM.
Assay [6] has as its target T2, Arginase-2, mitochondrial (Homo sapiens) (UniProt P78540).
T2 sequence (whole entry): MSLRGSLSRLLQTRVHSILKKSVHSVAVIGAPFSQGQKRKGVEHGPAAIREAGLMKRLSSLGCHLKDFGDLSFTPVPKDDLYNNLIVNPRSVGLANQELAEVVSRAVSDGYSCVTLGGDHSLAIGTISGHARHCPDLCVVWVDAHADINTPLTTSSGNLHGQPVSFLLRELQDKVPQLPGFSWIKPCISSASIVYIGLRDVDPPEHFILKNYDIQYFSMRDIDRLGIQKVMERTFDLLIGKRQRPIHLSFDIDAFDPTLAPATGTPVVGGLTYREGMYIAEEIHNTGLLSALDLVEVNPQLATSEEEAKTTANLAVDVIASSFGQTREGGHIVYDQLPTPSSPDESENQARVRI
The experiment in a line: in vitro enzyme assay to detect the production of urea directly proportional to the activity of Arginase II. Note: in the data most compounds retested in dose-response had high values. The assay is classed as functional. To be noted: 33.3 µM.

Assay [7] addresses T3, Proteasome subunit beta (Trypanosoma cruzi) (UniProt O96673).
T3 sequence (whole entry): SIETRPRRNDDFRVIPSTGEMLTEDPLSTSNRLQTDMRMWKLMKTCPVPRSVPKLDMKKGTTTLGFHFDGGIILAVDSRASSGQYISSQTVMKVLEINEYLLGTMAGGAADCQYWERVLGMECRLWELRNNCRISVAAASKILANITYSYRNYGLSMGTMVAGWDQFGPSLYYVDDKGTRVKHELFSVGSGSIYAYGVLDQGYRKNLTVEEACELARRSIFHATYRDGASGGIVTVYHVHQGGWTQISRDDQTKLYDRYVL
The experiment in a line: Trypanosoma cruzi proteasome chymotrypsin-like activity (TcProtChymo) assay. Note: in the data most compounds retested in dose-response had high values. The assay is classed as functional. The settings on record: 9.37 µM.

Assay [8] is filed under the species Homo sapiens. The assay is described as follows: To identify inhibition of the IFN signalling (Jak-Stat) pathway via expression of an eGFP reporter gene under the control of an IFN-stimulated response element (ISRE) containing MxA promoter. The assay is classed as functional. To be noted: 30 µM. (In general: In a reporter assay the amount or activity of a reporter protein is the signal.)

In assay [9] the target is T4, Tyrosyl-tRNA synthetase, putative (Trypanosoma cruzi (strain CL Brener)) (UniProt Q4DSP6).
T4 sequence (whole entry): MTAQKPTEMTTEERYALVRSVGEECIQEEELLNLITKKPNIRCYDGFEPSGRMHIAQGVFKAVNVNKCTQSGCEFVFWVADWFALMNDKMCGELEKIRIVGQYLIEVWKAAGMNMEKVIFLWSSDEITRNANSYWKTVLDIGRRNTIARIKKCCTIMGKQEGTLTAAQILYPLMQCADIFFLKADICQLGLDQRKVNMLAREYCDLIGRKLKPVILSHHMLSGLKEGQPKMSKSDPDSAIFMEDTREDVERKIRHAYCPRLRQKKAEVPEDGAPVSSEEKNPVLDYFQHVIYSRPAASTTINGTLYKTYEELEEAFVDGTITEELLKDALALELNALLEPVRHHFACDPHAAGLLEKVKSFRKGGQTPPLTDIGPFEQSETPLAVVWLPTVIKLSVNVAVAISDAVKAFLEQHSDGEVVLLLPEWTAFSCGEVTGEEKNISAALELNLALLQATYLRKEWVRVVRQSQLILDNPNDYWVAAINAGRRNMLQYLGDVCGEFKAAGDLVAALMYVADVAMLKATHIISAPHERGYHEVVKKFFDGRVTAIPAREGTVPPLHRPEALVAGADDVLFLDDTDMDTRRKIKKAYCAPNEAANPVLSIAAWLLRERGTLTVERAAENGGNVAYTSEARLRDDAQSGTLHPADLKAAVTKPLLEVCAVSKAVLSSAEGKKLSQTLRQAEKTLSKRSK
The assay is described as follows: Trypanosoma cruzi tyrosyl tRNA synthetase (TcYRS) _High Tyrosine SOP. Note: in the data most compounds retested in dose-response had high values. The assay is classed as functional. The settings on record: 30 µM.

Assay [10] deals with T4, Tyrosyl-tRNA synthetase, putative (Trypanosoma cruzi (strain CL Brener)). The experiment in a line: Trypanosoma cruzi tyrosyl tRNA synthetase (TcYRS) SOP. Type of assay: functional. The settings on record: 30 µM.
For assay [11], the target named is Chromo domain-containing protein 1 (Saccharomyces cerevisiae (strain ATCC 204508 / S288c) (Baker's yeast)) (UniProt P32657). The experiment in a line: ScCHD-1 Enzyme Inhibition Assay. Note: in the data most compounds retested in dose-response had high values. Type of assay: functional. The settings on record: 30 µM.
Sequence of Chromo domain-containing protein 1 (Saccharomyces cerevisiae (strain ATCC 204508 / S288c) (Baker's yeast)) (P32657 whole entry, the tested form may be a part): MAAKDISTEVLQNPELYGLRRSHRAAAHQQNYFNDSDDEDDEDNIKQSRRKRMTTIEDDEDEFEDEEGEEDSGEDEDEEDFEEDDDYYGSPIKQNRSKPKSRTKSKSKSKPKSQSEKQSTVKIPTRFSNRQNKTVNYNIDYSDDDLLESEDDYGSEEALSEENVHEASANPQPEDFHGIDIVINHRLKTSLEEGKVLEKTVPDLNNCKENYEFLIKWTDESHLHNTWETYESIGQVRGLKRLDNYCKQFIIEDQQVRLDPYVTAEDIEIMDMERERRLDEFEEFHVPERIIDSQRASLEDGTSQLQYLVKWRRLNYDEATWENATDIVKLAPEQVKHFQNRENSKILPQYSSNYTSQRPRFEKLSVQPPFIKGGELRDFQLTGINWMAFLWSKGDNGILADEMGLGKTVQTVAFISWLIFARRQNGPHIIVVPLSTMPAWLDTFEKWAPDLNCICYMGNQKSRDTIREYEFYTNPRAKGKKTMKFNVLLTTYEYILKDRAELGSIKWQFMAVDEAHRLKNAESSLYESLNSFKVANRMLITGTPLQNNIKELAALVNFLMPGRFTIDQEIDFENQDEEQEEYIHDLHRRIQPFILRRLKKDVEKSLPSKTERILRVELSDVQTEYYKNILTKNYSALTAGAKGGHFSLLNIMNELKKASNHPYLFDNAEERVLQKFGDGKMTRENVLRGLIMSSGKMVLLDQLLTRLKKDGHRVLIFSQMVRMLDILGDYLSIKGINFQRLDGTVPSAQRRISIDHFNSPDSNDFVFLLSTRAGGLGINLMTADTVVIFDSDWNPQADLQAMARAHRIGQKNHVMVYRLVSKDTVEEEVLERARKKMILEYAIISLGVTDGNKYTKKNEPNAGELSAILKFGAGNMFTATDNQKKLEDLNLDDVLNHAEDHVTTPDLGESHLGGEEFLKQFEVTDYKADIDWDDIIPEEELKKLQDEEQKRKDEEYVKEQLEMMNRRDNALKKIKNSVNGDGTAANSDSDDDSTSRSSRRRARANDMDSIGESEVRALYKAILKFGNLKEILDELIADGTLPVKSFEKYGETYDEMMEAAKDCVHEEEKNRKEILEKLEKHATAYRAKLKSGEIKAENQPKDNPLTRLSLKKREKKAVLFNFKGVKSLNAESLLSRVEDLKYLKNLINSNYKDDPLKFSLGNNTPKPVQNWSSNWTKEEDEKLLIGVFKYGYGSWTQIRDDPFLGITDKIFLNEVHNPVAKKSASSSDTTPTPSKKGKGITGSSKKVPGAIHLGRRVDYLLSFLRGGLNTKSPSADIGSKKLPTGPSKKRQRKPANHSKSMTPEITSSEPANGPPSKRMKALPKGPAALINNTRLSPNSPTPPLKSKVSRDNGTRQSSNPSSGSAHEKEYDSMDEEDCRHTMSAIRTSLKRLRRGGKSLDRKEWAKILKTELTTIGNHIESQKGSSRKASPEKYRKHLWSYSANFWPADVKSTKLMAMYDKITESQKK

Sequence of Sialic acid-binding Ig-like lectin 9 (Homo sapiens) (Q9Y336 whole entry): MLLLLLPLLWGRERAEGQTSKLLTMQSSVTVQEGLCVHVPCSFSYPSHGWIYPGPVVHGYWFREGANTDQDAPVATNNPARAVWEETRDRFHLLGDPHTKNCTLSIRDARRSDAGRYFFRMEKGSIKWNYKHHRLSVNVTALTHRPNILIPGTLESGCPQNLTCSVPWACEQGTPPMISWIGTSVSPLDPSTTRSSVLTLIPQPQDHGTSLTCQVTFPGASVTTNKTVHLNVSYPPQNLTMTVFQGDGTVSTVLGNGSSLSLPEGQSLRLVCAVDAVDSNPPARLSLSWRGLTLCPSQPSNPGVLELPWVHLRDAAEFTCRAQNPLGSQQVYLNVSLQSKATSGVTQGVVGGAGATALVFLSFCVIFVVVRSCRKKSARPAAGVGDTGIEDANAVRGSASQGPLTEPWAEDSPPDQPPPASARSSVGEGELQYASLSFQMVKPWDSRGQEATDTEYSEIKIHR

As to `COC(=O)CCc1c(C)nc2cc(O)nn2c1C`, the Percent Effect is -4.39% in assay [1]; 20.8% in [2]; -48.9% in [3]; 6.03% in assay [4]; 1.31% in [5]; -3.92% in assay [6]. Further, the Percent Effect was 9.46% in [7]; 6.61% in [8]; 9.71% in assay [9]; 21.9% in [10]; -9.77% in [11].
Regarding `CN(C)C(=O)NC1COC2(CCN(C(=O)Nc3ccccc3)CC2)C1` (stereo not drawn), the Percent Effect in assay [1] was 5.37%; in assay [2] it was 18.7%; in assay [3], 1.41%; in assay [4] it was -7.63%; in [5] it was -3.54%; in [6] it was 0.699%. The Percent Effect in [7] is 8.72%; in assay [8], 3.6%; in assay [9], -1.06%; in assay [10], 6.41%; in assay [11] it was 2.03%.
With `Cc1ccc(C(NC(=O)[C@H]2CC[C@@H](O)CC2)c2cccnc2)cc1C` (stereo partly drawn), the Percent Effect in assay [1] was -7.06%; in assay [2], 5.33%; in assay [3], 2.02%; in assay [4], 2.58%; in assay [5], -1.07%; in assay [6], 4.17%. For the same compound, the Percent Effect in assay [7] is 8.2%; in assay [8], -9.12%; in [9] it was 0.546%; in assay [10], 8.64%; in assay [11], -6.38%.
Consider `CC(C)c1nc2n(n1)CC(NCc1ncc(-c3ccccc3)o1)CC2` (stereo not drawn), for which the Percent Effect in assay [1] was -0.807%; in assay [2], 2.6%; in [3], -3.44%; in assay [4] it was 5.78%; in assay [5], 4.8%; in assay [6] it was 4.84%. Moreover, the Percent Effect was 4.12% in [7]; 8.03% in assay [8]; 2.86% in [9]; 2.35% in assay [10]; -14.2% in assay [11].
As for `CC(NC(=O)c1cccs1)C(=O)NCc1ccccc1CN1CCCC1` (stereo not drawn), the Percent Effect is -4.29% in assay [1]; 23.4% in assay [2]; -5.29% in [3]; 2.04% in assay [4]; 4.12% in assay [5]; 3.2% in [6]. The Percent Effect in assay [7] was 12.5%; in assay [8], 5.06%; in assay [9], 12.6%; in assay [10] it was 21.9%; in assay [11], -11.2%.
As for `O=C(c1cccnc1)N1C[C@@H]2CC[C@H](C1)N(Cc1cc(F)ccc1F)C2`, the Percent Effect was 0.34% in assay [1]; 11% in [2]; 29.4% in assay [3]; -0.061% in [4]; 3.33% in [5]; 0% in [6]. Moreover, the Percent Effect in assay [7] is 10.3%; in [8] it was 21.9%; in [9] it was 7.53%; in [10], 15%; in assay [11], -7.41%.
In the case of `CC(C)NC(=O)C1CN(C(N)=O)Cc2ccnn2C1` (stereo not drawn), the Percent Effect was -0.679% in [1]; 10.7% in [2]; 5.48% in [3]; 1.25% in assay [4]; 0.579% in assay [5]; -58.2% in [6]. Also, the Percent Effect was 9.91% in [7]; 0.0597% in assay [8]; 3.12% in assay [9]; 15% in assay [10]; -5.6% in [11].
`O=C(NCC(O)CN1CCc2ccccc2C1)Nc1cccnc1` (stereo not drawn): the Percent Effect in assay [1] is -4.38%; in [2], 13%; in assay [3], 3.15%; in [4] it was 3.21%; in assay [5], 0.294%; in assay [6], 3.58%. The Percent Effect is 11.2% in [7]; 14.5% in assay [8]; 1.91% in assay [9]; -25.9% in [10]; -11.5% in [11].
